Cycloheximide cs = counter-screen hit for Shiga toxin inhibitors, cycloheximide. AID 2314. cell reporter, cycloheximide protein synthesis inhibition counterscreen. max response, %. 300,000 compounds, 12% hits; in the data active = max response mostly above about 13%, no sharp cut-off; inactive = mostly below about 14%; also: read at 38.3 µM for the half of the compounds with a filed dose; 0% is about no effect
NS1 function inh = blocks influenza NS1 protein function; AID 2326; 270,000 compounds, 0.4% hits; Potency, µM (doses to about 46.1 µM), for inactives: top-dose activity, positive = more growth; also: potency is read from the fitted curve at half-maximal effect; actives are rising curves; nearly all actives have a fitted effect of over 50% in size
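A cell-based growth assay was used: compounds that relieve NS1-induced slow growth of budding yeast raise OD600. Assay medium was yeast nitrogen base with ammonium sulphate and -URA supplement, pH 6.0, with 2% galactose.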
SARS PLP yeast = blocks SARS-CoV papain-like protease in a yeast assay; S. cerevisiae expressing SARS-CoV PLpro, growth rescue; Potency, µM (series often up to 32.9 µM), for the others: top-dose activity, positive = growth rescue, hits mostly activators; 330,000 compounds, 0.19% hits; AID 485353; also: potency is read from the fitted curve at half-maximal effect; 0% is about no effect; nearly all actives have a fitted effect of over 55% in size
Shiga inhibitor = inhibitors of Shiga toxin in Vero cells; Vero cells, Shiga toxin protein synthesis inhibition reporter; inhibition, % at 38.7 µM; 290,000 compounds, 9.2% hits; in the data active = inhibition mostly above about 28%, no sharp cut-off; inactive = mostly below about 43%; also: 0% is about no effect
The depositor's hits bear a star; ? = inconclusive; . = not tested or not shown; + = active, no number. The list is not random: actives were taken first. Their share in the collection is about 12%. Unless noted, calls follow the shape of the full dose curve.

SMILES	Cycloheximide cs	NS1 function inh	SARS PLP yeast	Shiga inhibitor
CC(C)(C)c1ccc(/C=C2\SC(=O)N(CCNC(=O)c3cccc(S(=O)(=O)N4CCOCC4)c3)C2=O)cc1	68.8*	4.4%	-15.7%	130.9*
CCOc1ccc(C(=O)c2cccs2)cc1	27.5*	-15.0%	1.7%	43.6
COc1cc2cc[n+](Cc3ccc([N+](=O)[O-])cc3)cc2cc1OC	-4.6	0.9%	1.7%	3.8
O=C(COc1ccccc1Cl)Nc1ccc2c(c1)OCO2	41.8*	-46.5%	-1.9%	71.4*
Cc1cccc2sc(NC(=O)C3CCN(C(=O)c4ccco4)CC3)nc12	38.4*	2.2%	-2.6%	39.7
CC(=O)c1ccc2c(c1)C1C=CCC1C(c1ccncc1)N2 (configuration not stated)	18.3*	16.5%	-1.8%	96.8*
CCCC(=O)Nc1nnc(-c2ccc3c(c2)OCCO3)o1	30.7*	.	-5.5%	58.4*
O=C(COc1ncnc2cc(Cl)ccc12)c1ccc2c(c1)OCCO2	28.5*	5.0%	0.2%	74.0*
CCOC(=O)c1cccc(NC(=O)CC2Oc3ccccc3NC2=O)c1 (configuration not stated)	-2.4	-1.2%	0.0%	-15.0
C/C(=N\NC(=O)C1=NNC(=O)C1C)c1cccs1 (configuration not stated)	33.9*	.	-5.7%	90.2*
Nc1nc2ccc(NC(=O)c3ccco3)cc2s1	50.8*	12.1%	-3.4%	107.0*
COc1ccc(-c2cc(=O)c3cc(C)ccc3[nH]2)cc1	35.4*	-2.1%	-34.7%	53.1*
COc1ccc(C(=O)NC(C)c2ccc(-n3ccnc3)cc2)cc1S(=O)(=O)N1CCOCC1 (configuration not stated)	.	.	-5.5%	.
CCCc1cc(C(N)=O)c(NC(=O)c2ccco2)s1	28.5*	2.6%	-1.7%	+
CCOC(=O)C1CCN(c2ncnc3c2cnn3-c2ccc(Cl)cc2)CC1	-1.7	-5.6%	10.2%	7.9
Cc1ccc[n+](CC(=O)c2ccc(-c3ccccc3)cc2)c1	-1.5	4.0%	-24.5%	-8.6
CC(C)C[C@H](NC(=O)C1CCN(S(=O)(=O)c2ccccc2)CC1)C(=O)NCc1ccncc1	-2.9	-7.6%	2.2%	-2.4
Cc1ccc(NS(=O)(=O)c2ccc(C(=O)N3CCCCCC3)cc2)cc1	.	.	2.5%	.
O=C(/C=C/c1cccc(Cl)c1)Nc1ccncc1	37.8*	-95.0%	-10.3%	53.0*
CCC(=O)Nc1ccc(N2CCN(C(=O)c3ccco3)CC2)c(Cl)c1	10.2	3.0%	-3.9%	10.7
Cc1cccc(-c2ccc3ncnc(NCc4cccc(F)c4)c3c2)c1	.	.	-13.7%	.
O=C(NCc1cccs1)C1CCN(S(=O)(=O)c2ccccc2F)CC1	0.4	8.7%	-0.2%	-8.2
COc1cccc2cc(C(=O)NCCC3=CCCCC3)c(=O)oc12	9.4	.	-0.4%	10.9
Cc1ccn2cc(-c3cnoc3C)nc2c1	17.9	-15.8%	-4.2%	81.5
COc1cccc(NC(=O)c2sc3nc4n(c(=O)c3c2C)CCC4)c1	48.8*	-8.2%	8.1%	68.9*
SMILES	Cycloheximide cs	NS1 function inh	SARS PLP yeast	Shiga inhibitor
CC(C)(C)NC(=O)c1cc(-c2ccc3c(c2)OCO3)nc2ccccc12	13.6	3.0%	-5.8%	20.1
O=C(Nc1nccs1)c1ccc(N2C(=O)C3CCCCC3C2=O)cc1 (configuration not stated)	37.5*	-0.1%	0.8%	69.9*
Cc1cccc(N2CCN(C(=O)CCCOc3ccccc3)CC2)c1C	63.6*	-93.1%	-15.6%	134.5*
Cc1ccc(-c2nnc(SCC(C)C)n2C)cc1	33.5*	-17.9%	-0.7%	138.0*
CC(=O)Nc1ccc(C(=O)CSc2nnnn2C2CCCC2)cc1	15.2*	-5.1%	-0.7%	24.2
Cc1cccc(-c2noc(CN(C)C(=O)COc3ccccc3)n2)c1	8.9	-25.5%	-2.8%	14.5
O=C(O)c1nn(CCOc2cccc(Br)c2)c(=O)c2ccccc12	-3.0	3.5%	-6.4%	5.5
O=C1c2ccccc2NC(c2ccccn2)N1c1ccccc1F (configuration not stated)	-2.6	5.7%	4.0%	-0.4
O=C(O)c1ccc(N/N=C/c2cc(Br)cs2)cc1	24.8*	-112.2%	-5.1%	28.7
CCOc1ncccc1C(=O)OCCCC(=O)c1ccc(Br)cc1	.	.	0.4%	.
CC(=O)c1ccc(N=c2scc(C)n2C(C)C)cc1	40.1*	.	-3.5%	56.7
Cc1cc2nc(SCCN3CCCC3)[nH]c2cc1C	12.5*	4.6%	-2.1%	13.7
CCOC(=O)C1=C(N)Oc2ccc(Br)cc2C1C(C#N)C(=O)OCC (configuration not stated)	-3.4	.	.	-3.5
Cc1cccc(C)c1NC(=S)NC(=O)c1ccccc1F	-2.6	?	13.8%	-12.4
O=C(Nc1ccc2c(c1)CCC2)C1CCCN(c2ncccn2)C1 (configuration not stated)	37.8*	-2.4%	11.6%	43.3*
O=C(N/N=C/c1cccc([N+](=O)[O-])c1)c1cnccn1	15.6	5.4%	-12.8%	+

Screens as filed in PubChem BioAssay.
